Results reported in PMC7862700, “An all-to-all approach to the identification of sequence-specific readers for epigenetic DNA modifications on cytosine”.

Experiments:
Assay in all cases: DAPPL (digital affinity profiling via proximity ligation, sequencing); 10 mM Tris-HCl pH 7.5, 50 mM NaCl, 1 mM DTT, 4% glycerol, room temperature, 30 min; GST-TFs on glutathione beads, 16-mer random dsDNA library, 0.1% formaldehyde crosslink after washing; high values mean tight binding
Settings in all cases: protein: recombinant; tags: N-terminal GST; dsDNA, one strand shown
[1] = molecular target: T1, FLI1 (Homo sapiens, UniProt Q01543 1-452)
T1 sequence: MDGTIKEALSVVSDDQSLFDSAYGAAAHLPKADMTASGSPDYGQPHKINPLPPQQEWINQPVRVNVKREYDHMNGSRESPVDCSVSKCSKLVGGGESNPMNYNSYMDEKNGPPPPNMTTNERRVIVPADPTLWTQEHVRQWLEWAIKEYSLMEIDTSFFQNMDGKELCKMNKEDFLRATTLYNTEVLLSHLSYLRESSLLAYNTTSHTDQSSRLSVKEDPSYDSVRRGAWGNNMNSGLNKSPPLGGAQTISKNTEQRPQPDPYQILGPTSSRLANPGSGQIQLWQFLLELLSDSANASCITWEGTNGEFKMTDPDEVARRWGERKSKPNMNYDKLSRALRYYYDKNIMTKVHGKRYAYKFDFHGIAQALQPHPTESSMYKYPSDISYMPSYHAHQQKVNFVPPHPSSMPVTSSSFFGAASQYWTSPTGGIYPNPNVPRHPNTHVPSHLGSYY
Outline: (§1)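 Human transcription factors were made in yeast as GST fusions, captured on glutathione beads and barcoded with DNA. With a tag-only sample included, the pool was incubated with 200 nmole of a random double-stranded 16-mer DNA library in Tris/NaCl/DTT/glycerol buffer at room temperature for 30 min, then crosslinked with 0.1% formaldehyde after washing, ligated by proximity, amplified and sequenced. For binding signal, each hexamer's read frequency for a factor is divided by its frequency for the tag-only sample.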

[2] = molecular target: T2, ELK1 (Homo sapiens, UniProt P19419 1-428)
T2 sequence: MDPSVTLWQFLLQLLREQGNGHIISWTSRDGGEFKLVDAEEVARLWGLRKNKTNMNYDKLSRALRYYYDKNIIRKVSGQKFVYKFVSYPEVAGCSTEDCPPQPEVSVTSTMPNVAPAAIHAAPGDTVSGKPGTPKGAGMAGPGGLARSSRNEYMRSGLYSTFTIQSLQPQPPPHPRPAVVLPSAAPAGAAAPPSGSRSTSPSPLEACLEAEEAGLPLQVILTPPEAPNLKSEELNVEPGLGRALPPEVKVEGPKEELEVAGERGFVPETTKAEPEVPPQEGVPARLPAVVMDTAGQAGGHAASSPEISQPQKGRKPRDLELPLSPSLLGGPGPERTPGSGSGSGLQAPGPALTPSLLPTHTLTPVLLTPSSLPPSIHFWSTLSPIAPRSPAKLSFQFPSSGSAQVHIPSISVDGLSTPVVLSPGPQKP
Outline: as §1

[3] = molecular target: T3, GABPA (Homo sapiens, UniProt Q06546 1-454)
T3 sequence: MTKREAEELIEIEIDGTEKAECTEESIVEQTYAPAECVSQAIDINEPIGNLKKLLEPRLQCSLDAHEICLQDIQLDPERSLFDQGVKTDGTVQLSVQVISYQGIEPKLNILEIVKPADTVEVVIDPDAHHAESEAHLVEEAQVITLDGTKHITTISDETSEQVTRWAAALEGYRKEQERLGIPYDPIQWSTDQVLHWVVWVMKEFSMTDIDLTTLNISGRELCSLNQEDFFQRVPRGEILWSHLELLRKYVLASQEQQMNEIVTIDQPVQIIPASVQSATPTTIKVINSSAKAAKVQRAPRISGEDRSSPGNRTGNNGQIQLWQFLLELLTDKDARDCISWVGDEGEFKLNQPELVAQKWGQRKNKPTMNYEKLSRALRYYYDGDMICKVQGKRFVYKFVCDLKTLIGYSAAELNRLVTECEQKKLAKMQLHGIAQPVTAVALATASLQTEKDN
Outline: as §1

[4] = molecular target: T4, ERG (Homo sapiens, UniProt P11308 1-479)
T4 sequence: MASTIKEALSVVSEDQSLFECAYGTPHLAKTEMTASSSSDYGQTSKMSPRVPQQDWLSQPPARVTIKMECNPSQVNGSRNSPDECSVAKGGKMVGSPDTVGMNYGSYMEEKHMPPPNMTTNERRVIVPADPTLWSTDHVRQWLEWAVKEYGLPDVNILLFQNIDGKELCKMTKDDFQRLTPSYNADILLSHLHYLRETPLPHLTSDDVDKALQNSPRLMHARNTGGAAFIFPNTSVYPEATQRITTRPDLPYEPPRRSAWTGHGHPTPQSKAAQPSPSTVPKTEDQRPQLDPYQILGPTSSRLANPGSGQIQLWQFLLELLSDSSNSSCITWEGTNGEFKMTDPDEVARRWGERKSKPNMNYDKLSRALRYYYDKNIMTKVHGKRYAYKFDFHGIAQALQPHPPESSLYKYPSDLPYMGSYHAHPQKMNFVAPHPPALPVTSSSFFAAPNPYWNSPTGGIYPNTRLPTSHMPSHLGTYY
Outline: as §1

[5] = molecular target: ELF1 (Homo sapiens, UniProt P32519 1-619)
Outline: as §1

[6] = molecular target: T5, EHF (Homo sapiens, UniProt Q9NZC4 1-300)
T5 sequence: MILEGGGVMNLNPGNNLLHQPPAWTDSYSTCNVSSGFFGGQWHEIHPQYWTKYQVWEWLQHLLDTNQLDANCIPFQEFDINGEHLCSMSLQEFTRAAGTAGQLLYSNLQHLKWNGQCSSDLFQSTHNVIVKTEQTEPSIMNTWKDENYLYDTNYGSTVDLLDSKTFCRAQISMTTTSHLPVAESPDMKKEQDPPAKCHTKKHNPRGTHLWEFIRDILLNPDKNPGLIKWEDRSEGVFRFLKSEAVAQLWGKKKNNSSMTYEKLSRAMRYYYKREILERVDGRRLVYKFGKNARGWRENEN
Outline: as §1

[7] = molecular target: SPI1 (Homo sapiens, UniProt P17947 1-270)
Outline: as §1

[8] = molecular target: SPIB (Homo sapiens, UniProt Q01892 1-262)
Outline: as §1

[9] = molecular target: T6, ELK3 (Homo sapiens, UniProt P41970 1-407)
T6 sequence: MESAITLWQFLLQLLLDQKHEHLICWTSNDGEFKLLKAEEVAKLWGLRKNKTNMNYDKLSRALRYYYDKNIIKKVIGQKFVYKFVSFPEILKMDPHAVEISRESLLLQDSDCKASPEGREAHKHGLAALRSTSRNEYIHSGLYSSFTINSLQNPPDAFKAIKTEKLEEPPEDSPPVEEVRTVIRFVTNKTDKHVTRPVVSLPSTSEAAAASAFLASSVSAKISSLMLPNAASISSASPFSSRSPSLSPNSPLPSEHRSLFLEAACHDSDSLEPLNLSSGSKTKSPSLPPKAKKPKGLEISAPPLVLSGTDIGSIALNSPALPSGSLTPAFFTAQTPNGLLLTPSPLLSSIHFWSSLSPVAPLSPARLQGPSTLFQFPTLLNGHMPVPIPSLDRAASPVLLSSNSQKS
Outline: as §1

SPIB, sequence (Q01892 whole entry): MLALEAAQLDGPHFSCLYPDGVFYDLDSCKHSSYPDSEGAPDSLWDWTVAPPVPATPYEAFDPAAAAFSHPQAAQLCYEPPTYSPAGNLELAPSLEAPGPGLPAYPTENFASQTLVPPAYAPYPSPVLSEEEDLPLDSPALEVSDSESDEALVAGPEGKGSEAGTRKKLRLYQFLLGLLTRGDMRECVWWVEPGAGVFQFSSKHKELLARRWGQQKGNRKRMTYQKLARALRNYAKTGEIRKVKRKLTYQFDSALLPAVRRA
ELF1, sequence (P32519 whole entry): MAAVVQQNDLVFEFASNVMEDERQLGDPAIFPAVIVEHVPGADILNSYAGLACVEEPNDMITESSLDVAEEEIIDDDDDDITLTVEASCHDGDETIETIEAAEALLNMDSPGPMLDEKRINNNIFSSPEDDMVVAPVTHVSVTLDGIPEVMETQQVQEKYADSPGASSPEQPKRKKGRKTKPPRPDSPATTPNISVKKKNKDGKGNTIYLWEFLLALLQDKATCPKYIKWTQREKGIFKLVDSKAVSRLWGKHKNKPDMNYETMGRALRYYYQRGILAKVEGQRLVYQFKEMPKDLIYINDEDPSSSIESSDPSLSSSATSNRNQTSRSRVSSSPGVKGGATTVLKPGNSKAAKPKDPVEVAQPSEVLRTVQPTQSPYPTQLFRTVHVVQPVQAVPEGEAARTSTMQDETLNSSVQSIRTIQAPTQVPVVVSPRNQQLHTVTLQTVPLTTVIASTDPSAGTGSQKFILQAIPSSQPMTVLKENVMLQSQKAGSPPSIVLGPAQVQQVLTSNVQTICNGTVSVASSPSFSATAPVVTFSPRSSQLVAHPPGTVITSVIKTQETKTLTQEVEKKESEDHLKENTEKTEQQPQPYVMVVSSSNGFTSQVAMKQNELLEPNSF

| Sequence | binding signal [1] | binding signal [2] | binding signal [3] | binding signal [4] | binding signal [5] | binding signal [6] | binding signal [7] | binding signal [8] | binding signal [9] |
| --- | --- | --- | --- | --- | --- | --- | --- | --- | --- |
| GAATAA | 1.01 fold enrichment (6-mer frequency, TF over GST control) | 1.08 fold enrichment (6-mer frequency, TF over GST control) | 1.07 fold enrichment (6-mer frequency, TF over GST control) | 1.06 fold enrichment (6-mer frequency, TF over GST control) | 1.09 fold enrichment (6-mer frequency, TF over GST control) | 1.09 fold enrichment (6-mer frequency, TF over GST control) | 1.03 fold enrichment (6-mer frequency, TF over GST control) | 1.11 fold enrichment (6-mer frequency, TF over GST control) | 1.17 fold enrichment (6-mer frequency, TF over GST control) |
| TGTTTT | 1.36 fold enrichment (6-mer frequency, TF over GST control) | 1.32 fold enrichment (6-mer frequency, TF over GST control) | 1.35 fold enrichment (6-mer frequency, TF over GST control) | 1.26 fold enrichment (6-mer frequency, TF over GST control) | 1.34 fold enrichment (6-mer frequency, TF over GST control) | 1.35 fold enrichment (6-mer frequency, TF over GST control) | 1.43 fold enrichment (6-mer frequency, TF over GST control) | 1.3 fold enrichment (6-mer frequency, TF over GST control) | 1.43 fold enrichment (6-mer frequency, TF over GST control) |
| CCATTT | 1.25 fold enrichment (6-mer frequency, TF over GST control) | 1.29 fold enrichment (6-mer frequency, TF over GST control) | 1.42 fold enrichment (6-mer frequency, TF over GST control) | 1.4 fold enrichment (6-mer frequency, TF over GST control) | 1.27 fold enrichment (6-mer frequency, TF over GST control) | 1.31 fold enrichment (6-mer frequency, TF over GST control) | 1.45 fold enrichment (6-mer frequency, TF over GST control) | 1.37 fold enrichment (6-mer frequency, TF over GST control) | 1.33 fold enrichment (6-mer frequency, TF over GST control) |
| TTTGAC | 1.57 fold enrichment (6-mer frequency, TF over GST control) | 1.59 fold enrichment (6-mer frequency, TF over GST control) | 1.55 fold enrichment (6-mer frequency, TF over GST control) | 1.45 fold enrichment (6-mer frequency, TF over GST control) | 1.4 fold enrichment (6-mer frequency, TF over GST control) | 1.35 fold enrichment (6-mer frequency, TF over GST control) | 1.34 fold enrichment (6-mer frequency, TF over GST control) | 1.35 fold enrichment (6-mer frequency, TF over GST control) | 1.34 fold enrichment (6-mer frequency, TF over GST control) |
| CGAATA | 1.09 fold enrichment (6-mer frequency, TF over GST control) | 1.23 fold enrichment (6-mer frequency, TF over GST control) | 1.17 fold enrichment (6-mer frequency, TF over GST control) | 1.07 fold enrichment (6-mer frequency, TF over GST control) | 1.28 fold enrichment (6-mer frequency, TF over GST control) | 1.2 fold enrichment (6-mer frequency, TF over GST control) | 1.13 fold enrichment (6-mer frequency, TF over GST control) | 1.11 fold enrichment (6-mer frequency, TF over GST control) | 1.21 fold enrichment (6-mer frequency, TF over GST control) |
| TTTTCT | 1.31 fold enrichment (6-mer frequency, TF over GST control) | 1.29 fold enrichment (6-mer frequency, TF over GST control) | 1.27 fold enrichment (6-mer frequency, TF over GST control) | 1.34 fold enrichment (6-mer frequency, TF over GST control) | 1.29 fold enrichment (6-mer frequency, TF over GST control) | 1.46 fold enrichment (6-mer frequency, TF over GST control) | 1.45 fold enrichment (6-mer frequency, TF over GST control) | 1.18 fold enrichment (6-mer frequency, TF over GST control) | 1.31 fold enrichment (6-mer frequency, TF over GST control) |
| AATGTT | 1.55 fold enrichment (6-mer frequency, TF over GST control) | 1.47 fold enrichment (6-mer frequency, TF over GST control) | 1.49 fold enrichment (6-mer frequency, TF over GST control) | 1.48 fold enrichment (6-mer frequency, TF over GST control) | 1.57 fold enrichment (6-mer frequency, TF over GST control) | 1.56 fold enrichment (6-mer frequency, TF over GST control) | 1.47 fold enrichment (6-mer frequency, TF over GST control) | 1.58 fold enrichment (6-mer frequency, TF over GST control) | 1.47 fold enrichment (6-mer frequency, TF over GST control) |
| ATATAC | 1.13 fold enrichment (6-mer frequency, TF over GST control) | 1.24 fold enrichment (6-mer frequency, TF over GST control) | 1.2 fold enrichment (6-mer frequency, TF over GST control) | 1.18 fold enrichment (6-mer frequency, TF over GST control) | 1.14 fold enrichment (6-mer frequency, TF over GST control) | 1.22 fold enrichment (6-mer frequency, TF over GST control) | 1.19 fold enrichment (6-mer frequency, TF over GST control) | 1.21 fold enrichment (6-mer frequency, TF over GST control) | 1.27 fold enrichment (6-mer frequency, TF over GST control) |
